HTR5A inv ag: HTR5A inverse agonism, opioid heterodimer counter-screen | inhibition, % at 9.3 µM | P47898 | HTR5A cell line, luminescence | hit rate 0.083% among 340,000; in the data active = inhibition mostly above about 23%, no sharp cut-off; inactive = mostly below about 18%;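 note: 0% = cells with DMSO and 100% = no-cell wells with DMSO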
OPRM1-OPRD1 ag: agonists of human mu-delta opioid receptor heterodimerization. cells, OPRM1-OPRD1 heterodimerization, luminescence. P35372+P41143. activation, % at 9.3 µM. hit rate 0.3% among 340,000; in the data active = activation above about 18%;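 note: 0% = vehicle-treated cells and 100% = reference agonist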
Target sequence (P35372 whole entry, looked up): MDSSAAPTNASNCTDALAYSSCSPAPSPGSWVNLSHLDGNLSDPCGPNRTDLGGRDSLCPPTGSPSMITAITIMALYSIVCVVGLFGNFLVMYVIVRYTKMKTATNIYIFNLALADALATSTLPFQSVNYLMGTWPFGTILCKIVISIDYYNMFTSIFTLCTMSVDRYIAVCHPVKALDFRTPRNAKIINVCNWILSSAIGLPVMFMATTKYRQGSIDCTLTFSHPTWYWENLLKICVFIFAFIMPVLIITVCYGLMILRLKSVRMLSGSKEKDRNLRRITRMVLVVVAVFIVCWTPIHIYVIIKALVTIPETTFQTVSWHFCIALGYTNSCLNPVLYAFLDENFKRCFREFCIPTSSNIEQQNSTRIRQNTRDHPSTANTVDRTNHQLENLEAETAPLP
Target sequence (P41143 whole entry, looked up): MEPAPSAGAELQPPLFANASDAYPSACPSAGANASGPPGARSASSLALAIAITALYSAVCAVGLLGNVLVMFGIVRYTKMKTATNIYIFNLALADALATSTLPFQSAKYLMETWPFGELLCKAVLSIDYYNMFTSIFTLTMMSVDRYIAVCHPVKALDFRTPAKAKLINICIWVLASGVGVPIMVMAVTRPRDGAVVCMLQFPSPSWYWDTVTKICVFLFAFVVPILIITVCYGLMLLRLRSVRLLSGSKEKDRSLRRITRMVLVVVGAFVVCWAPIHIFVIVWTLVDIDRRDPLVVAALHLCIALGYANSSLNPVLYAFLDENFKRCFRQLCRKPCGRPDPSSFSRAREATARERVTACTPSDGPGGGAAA
MIN6 prolif-1: induces beta-cell replication in MIN6 cells; proliferation, % at 10 µM; MIN6 cells proliferation, ATPlite luminescence, 48 h; cells starved in 0.2% serum; 100% = growth in 10% serum; hit rate 0.29% among 330,000;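 active = compounds whose signal lies at least 3.5 SD above the mean of all wells on their plate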;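 note: 0% = DMSO-treated cells in low-serum medium and 100% = 10% serum control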
HTR5A ag ctr: HTR5A agonism, opioid heterodimer counter-screen. P47898. HTR5A agonist assay, luminescence, cell-based. activation, % at 9.3 µM. hit rate 0.61% among 340,000. AID 504692; in the data active = activation mostly above about 9.5%, no sharp cut-off; inactive = mostly below about 7.6%;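 note: 0% = cells with vehicle only and 100% = reference agonist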
MOR-DOR inv ag: mu-delta opioid heterodimer inverse agonism. cell-based MOR-DOR heterodimer luminescence. inhibition, % at 9.3 µM. hit rate 0.21% among 340,000. P35372+P41143. AID 504357; in the data active = inhibition above about 22%, passing the limit was not always enough;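 note: 0% = cells with DMSO and 100% = wells without cells with DMSO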
V-ATPase pHluor: alters yeast V-ATPase proton transport | response, % at 10 µM | S. cerevisiae, pHLuorin cytosolic pH fluorescence | hit rate 0.37% among 350,000; in the data active = response mostly above about 7.3%, no sharp cut-off; inactive = mostly below about 5.4%; note: actives read high
MIN6 prolif-2: confirmation of inducers of beta-cell replication in MIN6 cells; shares compounds with MIN6 prolif-1; MIN6 beta-cell proliferation, ATPlite luminescence, 48 h; cells kept in 0.2% serum; scaled between 0.2% and 10% serum; proliferation increase, % at 50 µM; 920 tested, under 10 active;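 active = proliferation increase above 40% at any of the four tested concentrations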
An asterisk follows results filed as active; / = no result shown. An excerpt weighted towards active compounds, which were near 1.7% of everything screened.

SMILES	HTR5A inv ag	OPRM1-OPRD1 ag	MIN6 prolif-1	HTR5A ag ctr	MOR-DOR inv ag	V-ATPase pHluor	MIN6 prolif-2
CNc1nc(Nc2ccccc2)nc(OCC(F)(F)F)n1	-18.9	2.7	7.0*	1.7	-12.5	4.4	0.9
O=C(NCc1ccc(Cl)cc1Cl)C1CCN(S(=O)(=O)c2ccc3c(c2)OCCCO3)CC1	-7.1	-0.5	-3.3	2.8	2.6	2.5	/
COc1cccc(Cn2c(=O)c3[nH]cnc3n(-c3ccccc3C)c2=O)c1	8.8	-1.8	13.7*	-1.1	9.6	-4.2	2.1
CN1/C(=C\C(=S)NC(=O)c2cccc(Br)c2)C(C)(C)c2ccccc21	21.6	-2.6	-7.0	-6.3	14.9	-0.6	/
NS(=O)(=O)c1ccc(NC(=S)NCc2ccccc2Cl)cc1	-10.5	0.9	5.3*	8.5	-4.6	-0.1	-5.5
CCOc1cc(C(=O)N(C)CC(=O)Nc2cccc(F)c2)ccc1OCC(=O)N1CCOCC1	-3.6	-0.3	4.4	1.4	1.6	-4.7	/
O=C(O)CNC(=S)N(Cc1ccc(F)cc1)C1CCCCC1	-2.5	-0.3	8.2*	0.9	1.6	-0.8	-2.5
C#CCOC(=O)c1ccc(-n2cncn2)nc1	-7.7	-1.1	5.9*	-2.1	6.3	-1.1	-0.7
CC(C)=CC/C=C1\CCC(C(=O)O)C(C(=O)O)C1 (stereo not drawn)	12.8	-3.4	5.5*	0.4	19.4	1.7	-2.0
COc1ccc(C(=O)N/C(=C/c2cccnc2)C(=O)N2CCOCC2)cc1OC	14.9	-2.6	-1.6	-5.7	13.0	1.1	/
CCn1c(CNC(=O)c2ccccc2OC)nnc1SCC(=O)c1ccc(F)cc1	-1.6	-0.5	5.8*	6.5	3.9	-0.1	2.0
CC(C)(C)C(=O)C(Cc1ccccc1)n1cncn1 (stereo not drawn)	7.9	-1.7	-0.5	-5.0	10.0	-0.2	/
O=S(=O)(O)c1ccc(N=Nc2ccccc2)cc1	21.4	-1.5	-1.1	-5.7	7.3	-0.7	/
CC(C)CCNC(=O)CN1N=C(c2ccc(Cl)cc2)CCC1=O	-3.8	-0.4	7.3*	1.0	1.8	1.2	-2.0
CN(CC(=O)Nc1ccc(F)c(F)c1F)C(=O)C1CCCO1 (stereo not drawn)	-2.3	2.4	-4.3	3.0	-15.8	0.4	/
CCOc1ccc(OCc2ccc(C(=O)NCc3ccncc3)o2)cc1	12.5	1.5	4.9*	-5.4	-9.0	-1.4	-5.4
Cc1ccc(N(C(=O)c2snc(C(N)=O)c2N)C(C(=O)NCC2CCCO2)c2ccc(C)o2)c(C)c1 (stereo not drawn)	-15.7	2.0	16.6*	-1.1	-16.6	-6.5	-6.3
CC(C)CC(c1nnnn1C(C)C)N1CCN(c2ccccc2)CC1 (stereo not drawn)	8.8	-2.8	7.3*	-2.4	15.0	0.1	-1.7
COC(=O)c1ccc(OC(=O)c2ccccn2)cc1	6.4	-3.4	6.5*	-2.4	20.9	0.6	0.3
O=C(NCc1ccccc1)c1nncc(-c2ccccc2)n1	-4.2	-1.8	1.7	1.6	10.0	-1.6	/
CCc1ccccc1N(C(=O)c1snc(C(N)=O)c1N)C(C(=O)NCC1CCCO1)c1ccc(N(C)C)cc1 (stereo not drawn)	-2.4	0.5	8.7*	1.4	-4.0	0.3	-0.6
COc1ccc(S(=O)(=O)Cc2ccc(C(=O)NCCc3cc(OC)ccc3OC)o2)cc1	-27.6	-0.8	7.5*	-0.5	4.5	6.0	0.6
CC(C)c1ccc(/C=C/C(=O)Nc2nc3ccc([N+](=O)[O-])cc3s2)cc1	-14.7	-1.0	-5.2	2.1	5.0	-3.5	/
O=C(Nc1ccc(S(=O)(=O)O)cc1)c1ccc2c(c1)S(=O)(=O)c1ccccc1C2=O	-55.2	0.9	13.6*	20.5	-5.1	-0.2	-1.1
COc1ccc(N2CCN(C(=O)COc3ccc(S(=O)(=O)N4CCOCC4)cc3C)CC2)cc1	-15.9	1.4	0.0*	-1.5	-11.9	1.5	5.3
SMILES	HTR5A inv ag	OPRM1-OPRD1 ag	MIN6 prolif-1	HTR5A ag ctr	MOR-DOR inv ag	V-ATPase pHluor	MIN6 prolif-2
O=C(NCC(=O)N1CCCC(C(F)(F)F)C1)c1ccco1 (stereo not drawn)	23.4	-3.2	12.0*	-9.3	12.6	2.6	0.8
N#Cc1ccccc1NC(=O)CSc1n[nH]c(=O)n1C1CC1	-26.8	-1.0	-2.1	7.5	5.4	-2.2	/
Nc1ncn(C2O[C@H](CO)[C@@H](O)[C@H]2O)c(=O)n1 (stereo partly drawn)	/	/	-5.3	/	/	/	/
COc1ccc(-c2noc(COc3ccc4c(c3)OCO4)n2)cc1OC	-13.2	-0.8	10.9*	5.2	4.5	-0.3	0.7
O=C(OCC(=O)N1CCN(C(=O)c2ccco2)CC1)c1ccc(Cl)nc1	8.1	-0.4	-2.1	-2.2	2.3	-2.5	/
O=C(NC1CCCCCCC1)C1c2ccccc2C(=O)N1Cc1ccco1 (stereo not drawn)	-19.1	-2.7	4.3	0.7	13.9	5.4	/
Cc1cc(NC(=O)c2cnn3c(C(F)F)cc(C4CC4)nc23)no1	3.8	-3.8	5.5*	4.7	17.3	1.1	5.4
O=C(NN1CCOCC1)c1ccccc1Br	-19.3	-0.3	1.1	-1.1	1.8	-3.7	/
COc1ccc(CC(=O)Nc2ccc(-c3cn4cccc(C)c4n3)cc2)cc1OC	-30.7	2.7	1.1	-2.5	-15.4	-2.1	/
NC(=S)Nc1nccc(-c2cccs2)n1	8.0	0.8	-0.5	-3.1	-3.5	6.7	/
CC(=O)N1CCCC(N2CCN(c3cccc(C(F)(F)F)c3)CC2)C1 (stereo not drawn)	-8.3	-1.7	-0.8	2.3	7.8	-0.9	/
O=P(O)(CCCP(=O)(O)CCc1ccccc1)CCc1ccccc1	-18.6	-2.3	8.8*	-4.2	13.2	0.4	-3.5
CC(=O)Oc1cccc(N2C(=O)c3ccc(C(=O)Nc4c[nH]c(=O)[nH]c4=O)cc3C2=O)c1	5.7	-2.7	2.7	5.3	13.7	1.3	/
CCOC(=O)CNC(=O)CSc1nc(N(C)C)nc(N2CCOCC2)n1	-10.9	2.8	5.5*	11.2*	-12.9	-3.2	2.8
CC(=O)Nc1ccc2sccc2c1	9.9	-0.2	-2.7	0.4	1.1	-0.3	/
COC(=O)[C@H](CC(C)C)NC(=O)Cn1cnc2c(SC)nc(N)nc21	/	/	-0.9	/	/	-2.7	/
O=C(N/N=C/c1cc([N+](=O)[O-])cc([N+](=O)[O-])c1O)/C(=C\c1cccs1)NC(=O)c1ccccc1	6.2	-4.0	0.0*	-2.6	19.7	-0.6	-3.6

Screening results: PubChem BioAssay, several laboratories
